Compounds with a hit are over-represented: about 28% of the library has one in this group of screens.
CD11b adhes inh = CD11b/CD18-fibrinogen binding inhibition; P05107+P11215; K562 CD11b/CD18 adhesion to fibrinogen, ATPlite luminescence; Mn2+ added to activate the integrin; inhibition, % at 10 µM; hit rate 0.54% among 93,000; AID 1497;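 active means primary inhibition of 50% or more at 10 µM, then 40% or more on retest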
CYP2C19 inh = human CYP2C19 inhibition; P33261; CYP2C19 Supersomes, luciferin-H EGE luminescence, 30 min; hit rate 21% among 96,000; inhibition, % at 5 µM;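 active means CYP2C19 inhibition above a set limit at 5 µM in the primary screen, cut at about 50% in these data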;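 further: plate controls were negative control wells for no effect and 2.5 mM tranylcypromine positive control for full effect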
CD11b adhes enh = enhancers of human CD11b/CD18 binding to fibrinogen | P05107+P11215 | K562 CD11b/CD18 adhesion to fibrinogen, ATPlite luminescence | activation, % at 10 µM | hit rate 0.07% among 93,000;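 active means 10 µM primary screen giving 50% or more activity, confirmed by 40% or more on retest at that dose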
CYP2C9 activ = activators of human CYP2C9. activation factor at 5 µM. AID 1024. hit rate 1.4% among 96,000. recombinant CYP2C9, luciferin-H conversion, luminescence; active compounds read high; factor 1 = untreated enzyme, 0 = blocked;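 active means activation factor of 2 or more for CYP2C9 at a 5 µM dose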;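 further: 0 = sulfaphenazole-blocked wells and 1 = vehicle-only wells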
Target sequence (P11712 whole entry, looked up): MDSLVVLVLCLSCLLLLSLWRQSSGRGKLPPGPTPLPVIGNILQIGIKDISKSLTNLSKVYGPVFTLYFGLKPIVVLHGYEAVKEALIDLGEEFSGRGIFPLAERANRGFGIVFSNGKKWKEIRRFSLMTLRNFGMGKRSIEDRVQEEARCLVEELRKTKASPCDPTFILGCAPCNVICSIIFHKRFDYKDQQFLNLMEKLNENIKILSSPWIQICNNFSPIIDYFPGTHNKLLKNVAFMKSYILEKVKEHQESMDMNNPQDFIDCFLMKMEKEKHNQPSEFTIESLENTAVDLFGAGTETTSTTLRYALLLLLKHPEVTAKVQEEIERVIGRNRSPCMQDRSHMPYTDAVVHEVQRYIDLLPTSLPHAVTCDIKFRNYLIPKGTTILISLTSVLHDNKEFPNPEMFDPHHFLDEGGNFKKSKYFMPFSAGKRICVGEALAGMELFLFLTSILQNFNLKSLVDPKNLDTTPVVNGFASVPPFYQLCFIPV
CYP2C19 activ = cytochrome P450 2C19 (human) activation; recombinant CYP2C19, luciferin-H EGE luminescence; active compounds read high; 0 = fully inhibited enzyme, 1 = untreated enzyme; activation factor at 5 µM; P33261; AID 1025; 96,000 tested, under 10 active;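 active means activation factor of at least 2 at 5 µM in the primary screen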;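 further: 0 = wells with 2.5 mM tranylcypromine and 1 = vehicle-only wells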
CYP2C9 inh = inhibitors of human CYP2C9; CYP2C9 Supersomes, luciferin-H conversion, luminescence; hit rate 20% among 96,000; inhibition, % at 5 µM; P11712;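 active means blocking of liver enzyme CYP2C9 beyond about 50% at 5 µM, limit read from the data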
* = called active by the depositor.

Screening Cc1ccnc(Nc2nc3ccccc3o2)n1 returned CD11b adhes inh 5.4, CYP2C19 inh 44.2, CD11b adhes enh -0.6, CYP2C9 activ 0.9, CYP2C19 activ 0.6 and CYP2C9 inh 10.1.
Cc1coc2cc3oc(=O)c4c(c3cc12)CCCC4 was read as CD11b adhes inh -5.0, CYP2C19 inh 27.7, CD11b adhes enh 3.0, CYP2C9 activ 0.3, CYP2C19 activ 0.7 and CYP2C9 inh 73.9*.
O=C1c2ccccc2CN1CCNS(=O)(=O)c1ccc2ccccc2c1 was read as CD11b adhes inh 1.7, CYP2C19 inh 29.8, CD11b adhes enh 7.7, CYP2C9 activ 2.5*, CYP2C19 activ 0.7 and CYP2C9 inh -153.7.
`N#CC1=C(N)Oc2ccc3ccc(O)cc3c2C1c1ccsc1` (stereo not drawn) gave CD11b adhes inh 25.1 and CD11b adhes enh 1.2.
`Cc1cccc(-c2c3c(=O)n(C)c(=O)n(C)c3cn2C2CCCCC2)c1` gave CD11b adhes inh -10.6, CYP2C19 inh 35.0, CD11b adhes enh 4.3, CYP2C9 activ 0.8, CYP2C19 activ 0.7 and CYP2C9 inh 21.8.
Cc1csc(SCc2ccc(C(=O)O)cc2)n1 was read as CD11b adhes inh 6.7, CYP2C19 inh -4.9, CD11b adhes enh -2.2, CYP2C9 activ 1, CYP2C19 activ 1 and CYP2C9 inh -4.3.
CCOC(=O)c1ccc(Nc2cc(C)nc(C)c2C(=O)OCC)cc1 was read as CD11b adhes inh 3.3, CYP2C19 inh 88.8*, CD11b adhes enh -0.5, CYP2C9 activ 0.5, CYP2C19 activ 0.1 and CYP2C9 inh 52.3*.
Cc1cc(NC(NC(=O)c2ccco2)(C(F)(F)F)C(F)(F)F)no1 was read as CD11b adhes inh 36.7, CYP2C19 inh 11.1, CD11b adhes enh 4.9, CYP2C9 activ 0.9, CYP2C19 activ 0.9 and CYP2C9 inh 10.6.
Screening CC1CCCCN1C(=O)Nc1cccc(Cl)c1 (stereo not drawn) returned CD11b adhes inh -11.1, CYP2C19 inh 70.0*, CD11b adhes enh 3.6, CYP2C9 activ 0.8, CYP2C19 activ 0.3 and CYP2C9 inh 16.7.
Screening COC(=O)c1ccc(C2C(C#N)=C(C)NC3=C2C(=O)CC(C)(C)C3)cc1 (stereo not drawn) returned CD11b adhes inh -1.1, CYP2C19 inh 24.0, CD11b adhes enh -6.6, CYP2C9 activ 0.6, CYP2C19 activ 0.8 and CYP2C9 inh 35.5.
`Cc1ccc(-n2c(SCC(=O)OC(C)C)nnc2-c2ccccn2)cc1` gave CD11b adhes inh 27.2, CYP2C19 inh 50.6*, CD11b adhes enh 4.7, CYP2C9 activ 1, CYP2C19 activ 0.5 and CYP2C9 inh -2.2.
For COc1ccc(C2CC(=O)c3cnc(NC(=O)c4ccccc4)nc3C2)cc1OC (stereo not drawn) the results were CD11b adhes inh -8.3, CYP2C19 inh 9.9, CD11b adhes enh 2.6, CYP2C9 activ 0.3, CYP2C19 activ 0.9 and CYP2C9 inh 70.4*.
CCOC(=O)/C(C#N)=C(\N)C(C)C(=O)Nc1ccccn1 (stereo not drawn) was read as CD11b adhes inh 7.7, CYP2C19 inh 10.0, CD11b adhes enh -6.1, CYP2C9 activ 0.9, CYP2C19 activ 0.9 and CYP2C9 inh 7.2.
COc1ccc(Nc2nc(Nc3ccc(OC)cc3)nc(SC3=NCCS3)n2)cc1 was read as CD11b adhes inh -13.9, CYP2C19 inh 58.8*, CD11b adhes enh 0.0, CYP2C9 activ 0.4, CYP2C19 activ 0.4 and CYP2C9 inh 64.1*.
For COc1ccc(-c2nc(-c3ccccc3)c(-c3cc([N+](=O)[O-])ccc3C)[nH]2)cc1O the results were CYP2C19 inh 77.1*, CYP2C9 activ 0.3, CYP2C19 activ 0.2 and CYP2C9 inh 73.7*.
For Cc1cccc(OCc2nnc(SCC(=O)Nc3cc(C)on3)n2C)c1 the results were CD11b adhes inh -16.5, CYP2C19 inh 10.2, CD11b adhes enh 0.1, CYP2C9 activ 0.9, CYP2C19 activ 0.9 and CYP2C9 inh 11.1.
CCN(CC)c1ccc(/C=N/NC(=S)NCc2ccc(OC)cc2)cc1 was read as CD11b adhes inh -13.0 and CD11b adhes enh 0.9.
`COc1ccc(C(C)=O)c2c(O)cccc12` gave CD11b adhes inh 5.0, CYP2C19 inh 87.4*, CD11b adhes enh -4.0, CYP2C9 activ 0.6, CYP2C19 activ 0.1 and CYP2C9 inh 39.4.

From PubChem
